G9a inh: inhibitors of human histone lysine methyltransferase G9a. AID 504332. G9a H3K9 monomethylation, AlphaScreen, 2 h. Potency, µM (top dose mostly 102 µM), inactives show top-dose activity, negative = inhibition, hits mostly inhibitors. Q96KQ7. hit rate 8.8% among 350,000; further: on the % scale 0 is the no-effect control and ±100 the full control effect; nearly all actives have a fitted effect of over 75% in size
Target sequence (Q96KQ7 913-1193 limits assumed): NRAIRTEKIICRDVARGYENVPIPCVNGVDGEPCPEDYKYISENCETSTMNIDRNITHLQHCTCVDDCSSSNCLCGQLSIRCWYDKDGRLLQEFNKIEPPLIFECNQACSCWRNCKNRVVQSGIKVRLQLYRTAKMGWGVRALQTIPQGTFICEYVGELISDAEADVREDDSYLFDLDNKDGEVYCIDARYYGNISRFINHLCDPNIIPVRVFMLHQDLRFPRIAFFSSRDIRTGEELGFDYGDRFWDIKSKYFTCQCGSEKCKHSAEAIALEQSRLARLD
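Enzyme 20 nM + cpd, 15 min RT; add b-H3K9 pep 500 nM / SAM 20 uM; 2 h RT; anti-H3K9me1 Ab 0.5 ug/mL + SA donor / anti-rabbit acceptor beads 20 ug/mL each, 10 min; AlphaScreen read.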
GLS inhibitor: glutaminase GLS (human) inhibition. O94925. GLS enzymatic activity, qHTS titration. hit rate 0.21% among 410,000. AID 624170. Potency, µM (titrated, usually from 45.5 µM), for the others: at the top dose activity change, negative = inhibition, usual class: inhibitors; further: on the % scale 0 is the no-effect control and ±100 the full control effect
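Glutamate formation by hKGA was monitored fluorometrically using coupled glutamate oxidase, HRP and Amplex Red. Substrate was added as 1 mM L-glutamine solution; incubation was 30 min at RT after an initial read.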
JMJD2A Tudor: inhibitors of human JMJD2A Tudor domain; O75164; AlphaScreen JMJD2A-Tudor / H3K4me3 peptide binding; Potency, µM (doses to about 114 µM), inactives show top-dose activity change, negative = inhibition, usual class: inhibitors; hit rate 4.4% among 390,000; further: on the % scale 0 is the no-effect control and ±100 the full control effect; nearly all actives have a fitted effect of over 50% in size
BAZ2B inh: inhibitors of human BAZ2B bromodomain; Q9UIF8; AlphaScreen BAZ2B-H3K14Ac peptide displacement; AID 504333; hit rate 4.4% among 360,000; Potency, µM (top dose mostly 114 µM), for inactives: top-dose activity change, negative = inhibition, hits mostly inhibitors; further: on the % scale 0 is the no-effect control and ±100 the full control effect; nearly all actives have a fitted effect of over 60% in size
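Inhibition is scored as reduced AlphaScreen emission. The BAZ2B/b-H3(5-23)K14Ac complex (50 nM each) in PBS pH 7.4, 0.01% Tween-20 meets compound (up to 110 uM) for 30 min at RT before bead addition.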
HP1b chromo inh: blocks HP1-beta chromodomain binding to methylated histone tails. P83916. AlphaScreen HP1-beta / biotin-H3K9me3 peptide binding. Potency, µM (titrated, usually from 114 µM), for inactives: top-dose activity change, negative = inhibition, usual class: inhibitors. hit rate 0.56% among 390,000; further: nearly all actives have a fitted effect of over 70% in size
Target sequence (P83916 whole entry, looked up): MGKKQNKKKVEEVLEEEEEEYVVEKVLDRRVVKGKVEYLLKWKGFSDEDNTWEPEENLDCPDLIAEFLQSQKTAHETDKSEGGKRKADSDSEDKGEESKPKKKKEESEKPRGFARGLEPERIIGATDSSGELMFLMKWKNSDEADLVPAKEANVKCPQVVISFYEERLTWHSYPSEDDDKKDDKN
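HP1-beta protein (50 nM final) preincubated 30 min at room temperature with biotinylated H3(1-18)K9me3 peptide (50 nM) in PBS pH 7.4, 0.01% Tween-20, then compound added for 30 min. AlphaScreen streptavidin donor/nickel chelate acceptor beads (10 ug/mL final), 30 min dark, luminescence read.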
Active calls of the source: *; ? = inconclusive; · = no result given; [ ] = another dose, or the depositor's remark. In the library only some 10% were active in any assay of this set; here they are far more common. The call rests on the fitted dose curve; in most records, active means well fitted curve in the direction sought with a large enough effect; inconclusive means small, poorly fitted or top-dose-only effect, or another doubt; inactive means no such curve, though single readings can be large; an effect the other way counts as inactive or inconclusive. Potency means the concentration at half of the fitted maximal effect.

SMILES	G9a inh	GLS inhibitor	JMJD2A Tudor	BAZ2B inh	HP1b chromo inh
CCc1nnc(NS(=O)(=O)c2ccc(NC(=S)NC(=O)c3ccccc3)cc2)s1	?	1%	?	?	-6%
c1ccc2c(c1)CC(N1CCN(c3cccc4c3OCCO4)CC1)C2	70%[12.7 µM]	·	·	·	·
O=C(CSc1nnc(-c2ccccn2)o1)Nc1ccccc1C(F)(F)F	71µM*	-5%	-18%	50µM*	5%
COc1ccc(Cl)cc1-c1n[nH]c(=S)n1C1CCCCC1	1.4µM*	4µM*	35µM*	-20%	15%
Cc1cccc(Nc2nc(-c3ccccc3)c3cc(C)ccc3n2)c1	104%[59 µM]	-2%	66%	83%	149%
O=C(O)C1CC(=O)N(c2ccc3c(c2)OCCO3)C1 (stereo not given)	-26%[59 µM]	-26%	3.2µM*	?	?
CC(=O)Nc1cccc(C(=O)Nc2cc(C(F)(F)F)ccc2-n2cncn2)c1	·	-4%	·	·	·
COc1ccc(N2C(=S)NC3N2C(=S)NC3(C)c2ccccc2)cc1 (stereo not given)	28µM*	?	-23%	?	12%
CC(C)(C)n1ncc2c(=O)n(Cc3cccc(Cn4cnc5c(cnn5C(C)(C)C)c4=O)c3F)cnc21	·	4%	-33%	·	14%
Cc1ccc(NC(=O)Nc2sc(=S)n(C)c2C)cc1	25µM*	9%	-15%	-2%	-23%
CCSc1nnc(NC(=O)c2cnccn2)s1	9%[59 µM]	-8%	79µM*	22%	35%
COc1ccccc1C1C(C(=O)c2ccco2)=C(O)C(=O)N1c1cc(C)on1 (stereo not given)	?	1%	-9%	-21%	25%
CCn1nc([N+](=O)[O-])c2c(-c3nc4ccccc4o3)c(N)n(CCCOC)c2c1=O	?	1%	?	56µM*	-1%
CCc1cccc2c(C(=O)CSc3nnc(-c4ccncc4)n3C)c[nH]c12	32µM*	-6%	-9%	-33%	32%
Fc1ccc(-c2nc(-c3cccs3)c(-c3cccs3)[nH]2)cc1	-6%[59 µM]	4%	-17%	-4%	13%
Clc1ccccc1N/N=C/c1ccc2c(c1)OCO2	8.9µM*	25µM*	-11%	-6%	-17%
CCCN1C(=O)CC(c2ccc(OC)c(OC)c2)C1=O (stereo not given)	·	2%	·	·	·
O=C(CN1CCN(c2ccccc2O)CC1)Nc1cc([N+](=O)[O-])ccc1Cl	45µM*	13%	-35%	-35%	3%[57 µM]
Cc1ccc(/C(O)=C2\C(=O)C(=O)N(CC(C)O)C2c2ccccn2)cc1 (stereo not given)	·	-1%	35µM*	19%	10%
O=C1C(C2=NC(C(=O)O)C3C(=O)N(c4ccccc4)C(=O)C23)=C(O)c2ccccc21 (stereo not given)	?	-1%	16µM*	-22%	2%
Nc1cc(S(=O)(=O)Nc2ccccc2Cl)ccc1N1CCCC1	?	24%	?	?	-17%
O=c1ccn([C@@H]2O[C@H](CNCC3=Cc4cc(O)ccc4OC3)[C@@H](O)[C@H]2O)c(=O)[nH]1	·	29%	-16%	·	15%
CCc1ccc(Cn2c(CNS(=O)(=O)c3ccc([N+](=O)[O-])cc3)nc3cccnc32)cc1	27%[59 µM]	6%	-8%	-1%	33%[57 µM]
C[C@@H](NC(=O)[C@@H]1Cc2ccccc2CN1C(=O)OC(C)(C)C)C(=O)NC1CCCCC1	79µM*	-2%	-2%	12%	39%
CCN(c1ccccc1)c1nc(=O)c2cccnc2s1	35µM*	-2%	-1%	-14%	21%
SMILES	G9a inh	GLS inhibitor	JMJD2A Tudor	BAZ2B inh	HP1b chromo inh
COc1ccc(OCC(O)CN2CCN(Cc3ccc4c(c3)OCO4)CC2)cc1 (stereo not given)	20µM*	0%	-13%	-12%	27%
O=C(NC(=S)Nc1ccc2c(c1)OCCO2)c1cccc(Br)c1	?	19%	?	?	?
CN(C)S(=O)(=O)c1cccc(NC(=O)CSc2cccc3cccnc23)c1	56µM*	?	?	56µM*	-7%
O=C(COC(=O)c1cncc(Br)c1)Nc1ccc(N2CCCCC2)cc1	?	23%	?	?	4%
CC(C)CC(=O)/C(=C/c1ccc(N(C)C)cc1)n1cncn1	17%[2.33 µM]	2%	-8%	2%	26%
COc1ccc2[nH]c3c(c2c1)CCn1c-3nc2sc(C(=O)Nc3ccccc3)c(C)c2c1=O	14%[59 µM]	·	·	2%	·
OCCC1CCCCN1CC(O)COCc1ccc(Cl)cc1 (stereo not given)	?	14%	22µM*	?	?
CC(C)(C)OC(=O)N[C@H](C(=O)OC(C)(C)C)c1ccc2ccccc2c1	1%[0.501 µM]	-1%	1%	11%	66%
CC(C)c1ccc(NC2CCCN(C(=O)c3n[nH]c4c3CCC4)C2)cc1 (stereo not given)	71µM*	-21%	-24%	-24%	4%
CC(C)N1CC2(CC(c3ccc(Cl)cc3Cl)=NO2)CN1C(=O)c1ccc(C(C)(C)C)cc1 (stereo not given)	·	-6%	·	·	·
NC(=O)CC(NC(=O)Cc1ccc(Br)cc1)c1ccc(NCCN2CCCCC2)c([N+](=O)[O-])c1 (stereo not given)	·	11%	-5%	50µM*	21%
CCc1ccc(-n2nc(CO)c(C(=O)NCCc3ccccc3)n2)cc1	12%[59 µM]	4%	-11%	4%	36%
NC(=O)N/N=C/c1c(Sc2nnnn2-c2ccccc2)nc2ccccn2c1=O	50µM*	-6%	-1%	2%	44%
Cc1ccc(C)c(NC(=S)NC(NC(=O)Cc2ccccc2)C(Cl)(Cl)Cl)c1 (stereo not given)	-44%[12.7 µM]	3%	-9%	-7%	-4%
O=C(O)c1cc2cc(Cl)cc(Cl)c2oc1=O	56µM*	-2%	24%[11.4 µM]	?	-6%
N#Cc1nc(-c2cccs2)oc1NCc1ccc2c(c1)OCO2	45µM*	8%	18%[11.4 µM]	?	?
CC(C)CCN(C(=O)c1ccc(N2CCCC2=O)cc1)c1c(N)n(Cc2ccccc2)c(=O)[nH]c1=O	-4%	-9%	-7%	11%	32%
NC(=O)C(CC(=O)O)NC(=O)[C@@H]1CCOc2c(I)cc([N+](=O)[O-])cc2C(=O)N[C@@H](CO)C(=O)N[C@@H](Cc2ccc(O)cc2)C(=O)N1 (stereo not given in full)	22µM*	?	50µM*	?	-12%
COc1cccc(-c2ccc3ncnc(N4CCNCC4)c3c2)c1	23%[0.501 µM]	·	·	·	·
Cc1ccccc1OCCC(=O)OCC(=O)N(C)c1c(N)n(Cc2ccccc2)c(=O)[nH]c1=O	45µM*	-1%	-29%	-11%	20%
CCOC(=O)CNC(=O)CSc1nc(N)cc(N)n1	-2%[59 µM]	23%	-10%	-1%	20%
COc1cccc(N2C(=O)c3cccnc3C2O)c1 (stereo not given)	-13%	-2%	-10%	-24%	11%
CCOC(=O)C1CCCN(C(=O)C2CCN(S(=O)(=O)c3c(C)noc3/C=C/c3ccc(C)cc3)CC2)C1 (stereo not given)	-4%[59 µM]	-3%	-24%	-18%	22%[57 µM]
CCOC(=O)c1ccc(NC(=O)C2CCCN(c3ccc(Sc4ccc(C)cc4)nn3)C2)cc1 (stereo not given)	-33%[59 µM]	-5%	-10%	-2%	34%
C=CCNC(=S)Nc1sc2c(c1C(=O)OCC)CCN(C(=O)OCC)C2	13µM*	0%	-27%	14%	8%
CC(/C=N/Nc1nc(C)cc(=O)[nH]1)=C\c1ccccc1	?	1%	-17%	-4%	72%
